# High-throughput results as filed in PubChem BioAssay.
# Rows were chosen to be rich in hits. Some 31% of all compounds tested hit in one or more screens of this group.
# CYP2C19 inh: blockers of cytochrome P450 2C19 activity – biochemical, luminescence, ADME assay, primary screen; P33261; CYP2C19 Supersomes, luciferin-H EGE luminescence, 30 min; inhibition, % at 5 µM; 96,000 compounds, 21% hits;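 active = CYP2C19 inhibition above a set limit at 5 µM in the primary screen, cut at about 50% in these data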;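 note: plate controls were negative control wells for no effect and 2.5 mM tranylcypromine positive control for full effect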
# CYP2C9 act: human CYP2C9 activators, primary screen, biochemical, luminescence; Cytochrome P450 2C9 (Homo sapiens), P11712; recombinant CYP2C9, luciferin-H conversion; hits give high values; factor 1 = untreated enzyme, 0 = blocked; activation factor at 5 µM; 96,000 compounds, 1.4% hits; AID 1024, 2008;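 active = activation factor of 2 or more for CYP2C9 at a 5 µM dose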;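 note: 0 = sulfaphenazole-blocked wells and 1 = vehicle-only wells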
# Target sequence (P11712 whole entry, looked up): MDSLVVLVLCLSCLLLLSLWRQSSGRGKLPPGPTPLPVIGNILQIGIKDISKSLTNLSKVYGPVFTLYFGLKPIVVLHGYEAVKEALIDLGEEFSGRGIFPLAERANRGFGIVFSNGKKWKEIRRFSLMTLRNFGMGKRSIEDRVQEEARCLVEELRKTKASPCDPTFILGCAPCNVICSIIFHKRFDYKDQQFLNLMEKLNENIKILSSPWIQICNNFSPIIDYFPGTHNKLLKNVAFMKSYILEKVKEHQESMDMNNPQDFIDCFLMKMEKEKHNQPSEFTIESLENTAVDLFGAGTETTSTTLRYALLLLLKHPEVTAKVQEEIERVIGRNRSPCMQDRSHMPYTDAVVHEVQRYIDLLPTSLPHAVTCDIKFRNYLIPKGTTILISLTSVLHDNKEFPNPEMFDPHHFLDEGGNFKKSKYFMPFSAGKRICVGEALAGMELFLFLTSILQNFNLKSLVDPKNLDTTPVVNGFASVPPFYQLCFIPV
# CYP2C9 inh: blockers of cytochrome P450 2C9 activity – biochemical, luminescence, ADME assay, primary screen | CYP2C9 Supersomes, luciferin-H conversion | inhibition, % at 5 µM | 96,000 compounds, 20% hits | AID 777, 2007;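 active = blocking of liver enzyme CYP2C9 beyond about 50% at 5 µM, limit read from the data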
# CYP2C19 act: human CYP2C19 activators, primary screen, biochemical, luminescence | Cytochrome P450 2C19 (Homo sapiens), P33261 | recombinant CYP2C19, luciferin-H EGE luminescence; hits give high values; 0 = fully inhibited enzyme, 1 = untreated enzyme | activation factor at 5 µM | 96,000 tested, under 10 active | AID 1025, 2008;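 active = activation factor of at least 2 at 5 µM in the primary screen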;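 note: 0 = wells with 2.5 mM tranylcypromine and 1 = vehicle-only wells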
# PLAP activator: PLAP enzyme activators, biochemical, luminescence, HTS. purified PLAP enzyme, luminescent substrate read-out; hits give high values. 96,000 compounds, 1.2% hits. activation fold at 20 µM; in the data active = activation fold above about 2
# * marks the source's active call; other numbers are inactive results; nt = no result shown.
SMILES,CYP2C19 inh,CYP2C9 act,CYP2C9 inh,CYP2C19 act,PLAP activator
CCc1nc2ccc(F)cc2c(C(=O)NC2CCCCC2C)c1C (stereo not given),37,0.2,77*,0.6,1.4
CCN(CC)S(=O)(=O)c1ccc2oc(C(=O)NCCCN3CCOCC3)c(C)c2c1,21,0.8,23,0.8,2*
CC(C)N(CCCNC(=O)CC1Oc2ccccc2NC1=O)Cc1ccccc1 (stereo not given),-3,1.1,-5,1,1.2
CCCc1cc(Nc2cccc(OC)c2)n2ncnc2n1,55*,0.7,34,0.4,2.3*
COc1ccc(C2NC(=S)N(c3ccccc3)C(C)=C2C(=O)Nc2ccccc2)cc1 (stereo not given),29,0.8,17,0.7,1.5
Cc1ccc(NC(=O)CCn2cccc2)cc1,92*,0.6,37,0.1,0.9
Cn1c(=O)c(NCCc2ccccc2)c2c3c(cccc31)C(=O)c1ccccc1-2,78*,0,98*,0.2,0.9
Cc1cc2ncn(C(=O)N3CCCCC3)c2cc1C,82*,0.9,6,0.2,1
COc1ccc(C(=O)Nc2cccnc2)cc1S(=O)(=O)N1CCOCC1,2,1.1,-14,1,0.9
CCNC(=O)NC(=O)CSc1nc2ccccc2n1CCOC,22,0.4,61*,0.8,1
CCOC(=O)c1sc(NC(=O)CSc2nc(C)cc(-c3ccccc3)n2)c(C#N)c1C,10,0.5,46,0.9,1.4
O=C(c1ccccc1F)N1CCN(S(=O)(=O)c2ccc3c(c2)OCCO3)CC1,93*,0.5,49,0.1,1.6
CC1CN(c2nc3ccccc3nc2C(C#N)C(=O)NCc2ccc3c(c2)OCO3)CC(C)O1 (stereo not given),19,0.6,40,0.8,1.3
Cc1ccc(CN2CCN(CC(=O)NCc3ccc(Cl)cc3)C2=O)cc1,36,0.7,35,0.6,0.9
Cc1oc(-c2ccccc2F)nc1CS(=O)(=O)CC(=O)N1CCOCC1,14,0.7,34,0.9,0.9
CC1=C(C(=O)OCC(C)C)C(c2ccc(F)cc2)NC(=O)N1 (stereo not given),90*,0.7,29,0.1,0.9
N#C[C@H]1[C@H](c2ccccc2)[C@](C#N)(C(=O)c2ccccc2)[C@@H]2C=Cc3ccccc3N21,20,0.7,33,0.8,1.1
O=c1c2ccsc2ncn1Cc1cccc(C(F)(F)F)c1,35,0.5,53*,0.6,1
CCc1cc2c(=O)c(-n3cnc4ccccc43)coc2cc1O,34,1.1,-15,0.7,1
CC(=O)N1c2ccccc2C(=O)C1N1CCCCC1 (stereo not given),44,1,-3,0.6,1
CC(C)(C)NC(=O)COC(=O)c1cncc(Br)c1,6,1,-5,0.9,1.2
Clc1ccc(-c2nc3ccccc3n2OCc2ccccc2)cc1,-3,1.1,-5,1,1
Cc1cc(C(=O)CSc2nc(N)cc(N)n2)c(C)n1CCc1ccc(F)cc1,76*,0.5,53*,0.2,1.1
CCOc1ccc(-n2c(N)c(C(=O)NCc3cccnc3)sc2=S)cc1,10,0.8,21,0.9,1.1
Cc1cc(C(=O)CSc2nnc(C3COc4ccccc4O3)n2C)c(C)n1-c1ccc(F)cc1 (stereo not given),49,0.5,50*,0.5,1.2
SMILES,CYP2C19 inh,CYP2C9 act,CYP2C9 inh,CYP2C19 act,PLAP activator
COc1cc2nc(C3CCC3)n(NC(=O)C(OC(C)=O)c3ccccc3)c(=O)c2cc1OC (stereo not given),4,0.9,7,1,1.1
COCc1nnc(SCC(=O)NC(C)c2ccccc2)n1-c1ccccc1 (stereo not given),59*,0.4,55*,0.4,1
COc1ccc(OC)c(C2CC(=O)N3CN(c4ccccc4F)CSC3=C2C#N)c1 (stereo not given),47,0.1,89*,0.5,1
CCOC(=O)C1=C(O)CSC1=Nc1ccc(Cl)cc1,38,0.8,20,0.6,1
CCOC(=O)C1CCCN(CC(=O)Nc2c(C(=O)OC)[nH]c3ccc(Br)cc23)C1 (stereo not given),52*,0.4,58*,0.5,1.5
COc1ccccc1NC(=O)CSc1ncn(-c2ccccc2)n1,76*,0.8,19,0.2,0.7
CCOC(=O)N1CCN(C(=O)c2ccc(N(Cc3ccccc3)S(C)(=O)=O)cc2)CC1,68*,0.1,90*,0.3,1.9
FC(F)(F)C1CC(c2cccs2)Nc2ncnn21 (stereo not given),6,0.9,8,0.9,0.9
COc1ccc(-c2noc(-c3ccccc3F)n2)cc1,10,0.4,59*,0.9,0.8
CC(NCc1ccc(N(C)C)cc1)C1CC2CCC1C2 (stereo not given),86*,0.9,7,0.1,0.8
O=C(OCC(=O)N1CCN(C(=O)c2ccco2)CC1)c1sc2ccccc2c1Cl,23,0.9,15,0.8,1
CCOC(=O)c1c(C)[nH]c(C(=O)Cn2nnc(-c3ccccc3)n2)c1C,59*,0.5,48,0.4,0.9
CC(/C=N/NC(=O)Cc1cc(=O)[nH][nH]1)=C\c1ccccc1,4,1,2,1,1.2
CCCc1cc(C(=O)Nc2cccc(Cl)c2)no1,66*,0.9,8,0.3,0.7
OCCn1c(SC2CCCCC2)nc2ccccc21,39,0.8,16,0.6,0.9
Cc1onc(-c2ccccc2Cl)c1C(=O)N1C=CC(C(F)(F)Cl)=NCC1,56*,0.7,32,0.4,0.9
CCOc1ccc(S(=O)(=O)N2CCN(C)CC2)c(C)c1C,28,1.3,-28,0.7,1.1
CCOCCCNC(=O)C(c1ccccc1)N(Cc1ccc2c(c1)OCO2)C(=O)CNC(C)=O (stereo not given),19,0.9,8,0.8,1.3
CCOC(=O)C1=C(C)N=c2s/c(=C\c3ccc(OC(C)=O)c(OCC)c3)c(=O)n2C1/C=C/c1ccccc1 (stereo not given),39,0.3,72*,0.6,1
Cc1ccc(-c2nnc(SCC(=O)Nc3ccccc3N3CCOCC3)o2)cc1,6,1,-1,0.9,1.3
COc1ccccc1OCC(=O)N(Cc1nc(-c2ccc(Cl)cc2)no1)C(C)C,78*,1.6,-64,0.2,1.6
CC1(C)CC2CC(C)(CN2C(=O)c2cccs2)C1 (stereo not given),74*,0.6,38,0.3,1.1
Cc1ccccc1-n1nnnc1SCC(=O)Nc1ccc(S(=O)(=O)N2CCCC2)cc1,-18,1,-2,1.2,1
NC1C2CN(c3nc4c(cc3F)c(=O)c(C(=O)O)cn4-c3ccc(F)cc3F)CC12 (stereo not given),6,1,4,0.9,0.7
CCCCOc1ccc(C(=O)Oc2ccc(C)nc2)cc1,20,0.5,55*,0.8,1
CC(C)OC(=O)c1c(NC(=O)CCn2nnc3ccccc32)sc2c1CCCC2,57*,0.2,82*,0.4,1
CCOC(=O)c1cc2sc(C)cc2n1CC(=O)N1CCOCC1,65*,1.1,-9,0.3,1.3
